Laboratory results from the supplement of paper PMC3334620.
In all, about 33,000 sequences were measured (“E-score (-0.5 to 0.5)”: median about -0.021, highest 2% from about 0.32 on). The sample holds the highest values, similar sequences and a random draw of the others, so the mix is not that of the screen.

molecular target: T1, Zap1 (UniProt P47043); test: PBM E-score (8-mer binding enrichment) (E-score (-0.5 to 0.5)); higher = stronger / more preferred TF binding; conditions: protein concentration: 200 nM; construct: GST-full length
T1 sequence: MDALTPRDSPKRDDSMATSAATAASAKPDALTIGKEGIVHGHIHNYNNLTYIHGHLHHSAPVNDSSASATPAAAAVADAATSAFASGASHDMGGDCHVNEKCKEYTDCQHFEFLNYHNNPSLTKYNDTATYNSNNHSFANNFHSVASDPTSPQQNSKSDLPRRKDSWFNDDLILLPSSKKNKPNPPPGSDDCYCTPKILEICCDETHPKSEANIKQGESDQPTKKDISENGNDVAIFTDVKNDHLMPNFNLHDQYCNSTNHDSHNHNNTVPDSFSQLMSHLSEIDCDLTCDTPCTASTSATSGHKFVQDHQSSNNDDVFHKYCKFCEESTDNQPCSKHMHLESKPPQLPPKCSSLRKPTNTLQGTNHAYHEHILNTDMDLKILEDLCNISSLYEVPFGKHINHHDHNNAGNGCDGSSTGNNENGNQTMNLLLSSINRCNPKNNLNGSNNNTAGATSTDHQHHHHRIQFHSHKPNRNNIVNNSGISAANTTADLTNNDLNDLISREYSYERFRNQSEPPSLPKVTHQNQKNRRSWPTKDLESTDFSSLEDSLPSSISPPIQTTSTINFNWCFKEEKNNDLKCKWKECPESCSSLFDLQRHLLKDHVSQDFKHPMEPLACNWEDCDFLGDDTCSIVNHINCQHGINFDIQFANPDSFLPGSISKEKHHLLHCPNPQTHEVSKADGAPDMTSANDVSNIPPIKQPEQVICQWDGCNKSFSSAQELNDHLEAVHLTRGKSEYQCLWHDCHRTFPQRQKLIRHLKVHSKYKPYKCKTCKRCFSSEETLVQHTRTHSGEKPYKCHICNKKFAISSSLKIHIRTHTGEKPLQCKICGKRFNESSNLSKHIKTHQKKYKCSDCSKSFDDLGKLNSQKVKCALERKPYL
Method: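 Universal 'all 10-mer' protein binding microarrays (Agilent AMADID 015681) probed with GST-tagged S. cerevisiae TFs (full-length or DBD) made by in vitro transcription/translation (PURExpress), about 100-200 nM. Bound TF was detected with fluorescent anti-GST. Each ungapped 8-mer (which stands for itself and its reverse complement) is scored by the PBM enrichment score (E-score), a modified Wilcoxon-Mann-Whitney statistic from -0.5 to +0.5, computed with the Universal PBM Analysis Suite. Scale: above 0.35 generally sequence-specific binding.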

Sequence	PBM E-score
AAATCCTC	-0.279
ACCCTAGC	0.247
TACCACTA	0.179
CTGGTAAG	0.055
AACCCCAA	0.377
TCGGGTAA	0.24
CTGTTAAA	0.0123
AGCCTTGG	-0.208
AGCCACAG	-0.199
CACCACTA	0.22
CCCTTAAG	0.335
AGGGTATG	0.395
CTTAGACC	-0.0476
GCCAGGGA	-0.174
TCCATTCA	0.0213
CGTAGTTC	-0.125
CCAACAGG	0.0645
AATCAGTA	-0.0224
GTTACAAA	0.343
ATTGGTTG	0.186
AAACCAGA	0.165
GATGGTTA	0.392
CCGACCTC	-0.0902
GCAGATGC	-0.337
CCCCTGAA	0.127

Sequence	PBM E-score
ACGTTAAA	0.101
CGGAACTA	0.141
AACCGGGT	0.319
CGGTAACA	0.253
AGCAGAAT	0.0481
AGAACCAT	0.184
CGGGTACC	0.432
GAGAGCTA	-0.305
ATACACGC	-0.091
ATGGTAAT	0.239
CAAACCAC	0.0159
AAGGGTGT	0.316
AGGGGTGA	0.219
ATACCTCA	0.223
GCGATGGA	0.0884
CCATAAAC	0.0419
ACGGGTTG	0.158
CTGGGTTA	0.369
ATTTTCTA	0.122
CGGTGCTC	0.123
ATGACCTC	0.442
GCCGGTGA	0.0983
CGTTAAGA	-0.0174
GGTTATCA	0.445
ACGTCTAG	-0.0284

Sequence	PBM E-score
GCCCACCC	0.335
GGGTACAC	0.141
AGGTCACT	0.25
AAAGGGGT	0.32
GAACCGGA	0.0894
AAAACCAA	0.209
CGTACCCA	-0.0471
CGTTACGA	0.121
ATTGCGGG	0.11
TCCCTGCA	0.0185
CCTCTCGC	-0.108
CACCCTCA	0.257
GTTCAAAA	0.0198
AACCTCTA	0.351
ATATGGGG	-0.0334
AGTTGGTC	0.0383
ATGGGTCA	0.359
AGAGGGTC	0.213
GCGCACAC	-0.234
ACTTCAAA	-0.13
CGGTCATC	0.131
CCGGTTAA	0.261
GCGTAACC	0.446
CTTTCTTC	-0.0581
AATGACCC	0.3

Sequence	PBM E-score
GAGGTACC	0.432
CGTACCAC	0.0803
GAGCTAGC	-0.179
GCACCTTA	0.112
GAACCCAA	0.152
GATGACCA	0.129
GAAACCGC	0.15
CCTTCATA	0.102
ACCCCTGG	0.289
CACCCTCG	0.234
ACTATGGA	-0.0878
CACTGGTC	-0.0725
GCGTAACA	-0.135
AGTGGGAA	0.022
TAACCAAA	0.386
CAAGGTGA	0.216
ATGGTTCA	0.119
ATACCCCA	0.383
GGAGGTGA	0.13
CGGGTTTA	0.205
ACGGTTAG	0.223
ACTAACCG	0.144
GGCCCTAC	0.0088
TCAGCGAA	-0.107
AACCTTAA	0.352

Sequence	PBM E-score
ACCAGCGC	-0.0562
CCGCCCCC	-0.343
ATATATAA	0.249
ACGGTTAC	0.411
ACGACTCG	-0.134
CTGTTACA	0.0543
ACAATAGG	-0.0709
GTGTTAAA	0.0467
GATTTAGC	0.118
AACTTTAT	0.0578
AGCAGCCG	0.0213
CGGATTCC	-0.0353
GACCCCAA	0.172
CGGAGTTC	0.0089
GGACCTCC	-0.134
CACGATCC	0.141
CCCCCTGC	-0.372
CTGTACTA	0.0369
GGGTACCA	0.4
GACTGTGA	-0.0753
ACATACCC	0.347
TCTAGGCA	-0.0489
AACCCCTT	0.38
ATTCTCTC	-0.0801
AAGGTACC	0.445

Sequence	PBM E-score
TAGCCCTA	-0.0869
TTCTTCAA	0.0925
CACCCTAG	0.353
AAATGGTC	0.207
GCCCTTTA	-0.0495
CGTTGTTA	0.102
AACCCAAT	0.187
TCACAGCA	0.124
CGCGGTGA	0.144
CTGATAAA	0.121
GCTGTTAC	-0.104
GTTTGGAA	0.116
CAACCGAA	0.199
AAGCACTC	-0.146
AAATACCA	0.129
ACCCTTCG	0.373
ATTAACCG	0.331
TCAGCTCA	-0.00847
GCGGTTAA	0.356
AAACAGTG	0.0759
AATGGGCG	-0.204
CTTAGAGC	0.0313
AATTCCGT	-0.0101
CTCCGAAC	-0.196
ACTGGTTC	0.0663

Sequence	PBM E-score
AATCCTTG	0.0209
TATACATA	0.106
CCCTAGAA	0.177
CCGCGCGG	0.332
ACCATCGT	-0.0674
CCCCTCAA	-0.068
ACCTATAT	0.356
GCGGTCAC	0.313
ACTGTCGA	-0.0508
CAACCCCC	-0.212
AGTGTACC	0.0741
ACATCCAA	-0.00617
GGGTTGCA	0.352
CCTTTAAC	0.352
CGTATCCA	-0.133
ACAAGGGT	0.387
CACCCGGG	0.129
ATTATACC	0.338
CCCCTTCA	-0.105
AATAACAG	0.118
TCGCAACA	-0.0496
AGAGGTCC	0.201
AGGGTAAG	0.373
AGTTACAC	0.0701
AAACCTAG	0.051

Sequence	PBM E-score
GGGGTATA	0.182
GATGGTAC	0.199
AACATGCG	-0.0232
TCCCTTAA	0.0619
GCTTTGCC	-0.379
AAGGTCAA	0.279
GTTGGCCA	-0.015
AATCTCGC	-0.0495
AATGTTAA	-0.132
ACTGCTTC	-0.175
AAGGGGGA	-0.245
GGCCTTTA	0.114
GGTTAGGA	0.296
CGGGGCTA	-0.15
GCCCTGCA	-0.195
CACCCCTG	-0.0914
AGATAACG	0.0406
ATCCTTCC	-0.306
AACTGTCT	-0.105
CCCCCCAA	-0.371
ACGGTAAC	0.364
CCGGGTTA	0.388
ATGAGCGG	-0.167
CGGTTAGC	0.151
TAACCACA	0.417

Sequence	PBM E-score
GTAGGGAA	-0.112
GCATAACA	0.0518
CTAACCTA	0.327
AATACCCC	0.237
GCCACAAC	0.212
CGCGGTTA	0.452
GTACCCTA	0.413
CAGTACAG	0.091
CCAACCCG	0.148
CCGTGACC	0.376
GACCCGGA	0.118
AACCCTTC	0.424
CCGAGCAC	-0.0385
AGGGTTTA	0.315
ACGGTGAC	-0.0408
ACCCTGTC	0.193
CTCGCTTA	-0.0929
AGGGTGAT	0.427
GCAATGCC	-0.104
ATATAACA	0.176
ACCCTGTG	0.367
AGAGCGAA	-0.124
AACCCCTC	0.353
AGGACCAG	-0.0376
AAGGTAAC	0.432

Sequence	PBM E-score
CATGGTGA	0.0149
AACCATGA	0.357
CTACCAAG	0.0784
GCCCAGAA	-0.0621
GGCTCAGA	-0.101
AACAACCC	0.408
ACTCGCAA	0.0584
GCCCTTAA	0.112
GAGGGGTA	0.245
AGATTAAA	0.2
ACCCTTCT	0.272
CCGCGCGA	0.124
AAACCTTG	0.0789
AACAACCT	0.273
CTAGGTCA	0.117
ACCCGAAT	0.254
AGAGATTA	-0.0587
ACGATGCG	-0.223
CGGTCACA	0.163
AGCCTGAT	-0.177
CTTGACCC	0.311
ATGCGTTC	-0.0993
ATGGGGCG	-0.129
ACCCTGGC	0.183
TCTTGGAA	0.089

Sequence	PBM E-score
ATACCTTA	0.184
CAGTAGGA	-0.247
AGATACCC	0.325
ATATCTCC	-0.149
GGGTTGTA	0.35
GAAGGAGA	-0.122
AGATGGAT	-0.254
GTGGGTTA	0.404
ATAACCGG	0.387
TCCCTAAA	-0.0128
AGGTCGTG	0.353
AGTACCAT	0.127
CATTAACG	0.0999
GCCAGCAC	-0.171
AGGTCAAC	0.118
CCCCTAAG	0.158
CGCCCTAA	-0.126
GCCAGGGC	-0.128
AGAGAATC	-0.152
GAACAAGC	-0.175
AGGTTATG	0.475
CGACGAAC	-0.0937
ACACCCTA	0.335
AACCCCAT	0.359
AGCACTAC	-0.0779

Sequence	PBM E-score
AGATCAGA	-0.0903
ATGGTACA	0.08
CCTATAGC	-0.0148
AGGTAATA	0.263
TATCGATA	0.285
AATGACTA	-0.136
GTTAGGAA	0.168
AGGGTATA	0.407
CCCCCTTA	-0.365
AGGTCATA	0.347
AGTGTGAA	-0.13
AAAAGGGA	-0.0112
AACCTTCG	0.305
GGTTGTAC	0.336
ACCCCTAT	0.324
ATAGGGTG	0.214
AACCCTTA	0.457
CAGCGACA	-0.0507
ATTATTTA	0.234
AGGTTAGA	0.185
GAGGTACA	0.155
GCGGGTAA	0.106
ACCCCTTC	0.234
AAGTTAGT	-0.0228
AGTACCTA	0.299

Sequence	PBM E-score
ACCACAAG	0.259
CTACCGCA	0.00616
TAAGGTGA	0.155
GCGGTAAA	0.165
AAGTTATC	0.0532
GCCCTTCA	0.0388
ACCCGTCT	-0.0166
ACAACCGG	0.194
TCTCGCCA	-0.206
CACTACCC	0.367
GCTTGACC	0.214
AACTAACA	0.153
AATTCTTG	-0.0794
GAAGCAAC	0.106
AACTGTTG	-0.147
AACTGCGC	-0.0727
CATCAAGG	0.0235
ACGGGTTC	0.0245
AACCTACA	0.264
ATTCACTC	-0.105
CGCCTCAA	-0.107
CGTACCAA	-0.0153
AAGGTAAT	0.322
ACAACCCA	0.286
AGTAGTTA	0.11

Sequence	PBM E-score
AGGCTAGA	-0.15
CTTGTTGA	0.124
CGAGCGTA	-0.102
ACGGGTTA	0.408
AATGTCTA	0.00891
GCATACCC	0.344
GCGGTAGC	0.0107
GTACTGAA	0.317
CGGTTAAA	0.328
AACAACAC	0.151
CAACCCCG	0.211
CAAATAAC	0.322
ACCTGCCG	-0.0789
CTGGTACC	0.286
ACCTTTAG	0.348
GCCCGCGC	-0.0387
CGGGGTTC	0.168
ACTAACCT	0.318
CTGTGGAA	-0.0936
